PubChem BioAssay (EPA / NIEHS)
Where “and” joins values, the source holds several entries; their conditions need not be identical. Equal values may be shown once. Inconclusive results are not listed. Calls of active or inactive are those of the source. How the source made its calls: active means hit-call score of the fitted dose curve at least 0.9, where 1 is the maximum; inconclusive means response in the unintended direction; inactive means score below 0.9.

What was measured:
[1] = target: Luciferin 4-monooxygenase (Photinus pyralis) (UniProt P08659); assay: CCTE_Simmons_QuantiLum_inhib_2: CCTE's Firefly Luciferase Inhibition Assay, Simmons Lab (AID 2283767)
Method in brief: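 Eight-point titrations of each chemical, 5 nM–87.5 uM final in 0.5% DMSO, were run in three biological replicates against recombinant luciferase for 30 min at 37C. Bioluminescence signal loss, read on reagent injection, gave the inhibition endpoint.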

[2] = ACEA_AR_antagonist_AUC_viability: ACEA Biosciences xCELLigence Real-Time Cell Analysis on Androgen Receptor Antagonism for Viability (AID 2283776);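 further: 22Rv1 human prostate cancer cells growing on impedance electrode plates; area under impedance growth curve at 80 h after dosing as viability; hits lower the growth signal relative to DMSO meaning cytotoxicity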
Method in brief: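 22Rv1 prostate cells, continuous dosing up to 100 uM final (0.5% DMSO max), duplicate plates. Growth measured by impedance; AUC at 80 h, loss of signal vs DMSO.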

[3] = ACEA_ER_AUC_viability: ACEA Biosciences xCELLigence Real-Time Cell Analysis on Estrogen Receptor Agonism for Viability (AID 2283782);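 further: hit means loss of impedance signal meaning reduced cell growth or viability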
Method in brief: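 Viability endpoint: reduced impedance area under the curve relative to DMSO, recorded by real-time electrode sensing over ~80 h of continuous exposure. Duplicate plates of T47D in hormone-depleted medium; eight concentrations, 1:4 dilutions, 100 uM maximum.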

[4] = target: zebrafish Estrogen Receptor (ESR1), esr1 (gene 259252) (UniProt P57717); assay: ATG_zfER1_XSP1: Attagene TRANS-FACTORIAL Multi-Species (XSP1) HepG2 Assay for zebrafish Estrogen Receptor (ESR1) (AID 2283772)
Method in brief: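 HepG2 cells were transiently transfected with multiplexed GAL4-UAS reporter units driven by chimeric NR-GAL4 proteins, dosed for 24 h with 3 nM 6-alpha-fluorotestosterone present, and reporter mRNA quantified by RT-PCR and capillary electrophoresis versus DMSO.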

[5] = test system: zebrafish Estrogen Receptor (ESR2B), gene 317733; assay: ATG_zfER2b_XSP1: Attagene TRANS-FACTORIAL Multi-Species (XSP1) HepG2 Assay for zebrafish Estrogen Receptor (ESR2B) (AID 2283773)
Method in brief: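 Medium contained 3 nM 6-alpha-fluorotestosterone. Reporter mRNA induction by exogenous zebrafish ER2b-Gal4 chimera was read 24 h post-dose in transiently transfected HepG2 cells, using RT-PCR, fluorescent labelling, HpaI digestion and capillary electrophoresis.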

[6] = test system: frog Estrogen Receptor (ESR2), gene 100174814; assay: ATG_frER2_XSP1: Attagene TRANS-FACTORIAL Multi-Species (XSP1) HepG2 Assay for frog Estrogen Receptor (ESR2) (AID 2283774)
Method in brief: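 Reporter mRNA from a multiplexed TRANS system, measured by RT-PCR with fluorescent labelling and capillary electrophoresis, 24 hours after chemical exposure. Human HepG2 liver cells carried exogenous frog ER-Gal4 chimera; medium included 3 nM 6-alpha-fluorotestosterone; increases versus DMSO analysed.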

[7] = ACEA_AR_agonist_AUC_viability: ACEA Biosciences xCELLigence Real-Time Cell Analysis on Androgen Receptor Agonism for Viability (AID 2283775);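 on AC50: viability read 80 hours after compound addition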
Method in brief: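 Viability endpoint from xCELLigence impedance in 22Rv1 prostate cells at 80 h. Eight-point series, 100 uM maximum final.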

[8] = test system: frog Estrogen Receptor (ESR1), gene 398734; assay: ATG_frER1_XSP1: Attagene TRANS-FACTORIAL Multi-Species (XSP1) HepG2 Assay for frog Estrogen Receptor (ESR1) (AID 2283777)
Method in brief: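 HepG2 cells transiently transfected with GAL4-UAS reporter units and frog ER–Gal4 chimera were dosed for 24 h with 3 nM 6-alpha-fluorotestosterone present. Reporter mRNA was measured by RT-PCR and capillary electrophoresis; gain of signal fitted versus DMSO.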

[9] = target: chicken Estrogen Receptor (ESR1), ESR1 (gene 396099) (UniProt P06212); assay: ATG_chERa_XSP1: Attagene TRANS-FACTORIAL Multi-Species (XSP1) HepG2 Assay for chicken Estrogen Receptor (ESR1) (AID 2283779)
Method in brief: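 Trans-activation of an exogenous chicken ERα–Gal4 chimera read as reporter transcript (RT-PCR, fluorescent labeling, capillary electrophoresis) after 24 h compound exposure of transfected HepG2; medium held 3 nM 6-alpha-fluorotestosterone. Positive-direction fit against DMSO.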

[10] = test system: turtle Estrogen Receptor (ESR1), gene 101933533; assay: ATG_trERa_XSP1: Attagene TRANS-FACTORIAL Multi-Species (XSP1) HepG2 Assay for turtle Estrogen Receptor (ESR1) (AID 2283781)
Method in brief: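 Transactivation measured 24 h post-dose as reporter mRNA (RT-PCR, fluorescent capillary electrophoresis) from an NR-Gal4 turtle ER construct in HepG2. Medium included 3 nM 6-alpha-fluorotestosterone; increase over DMSO fitted.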

[11] = target: Estrogen receptor beta (Homo sapiens) (UniProt Q92731); assay: ATG_hERb_XSP1: Attagene TRANS-FACTORIAL Multi-Species (XSP1) HepG2 Assay for human Estrogen Receptor (ESR2) (AID 2283788)
Method in brief: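 HepG2 cells transiently transfected with multiplexed GAL4-UAS reporter units carrying chimeric human ERβ-Gal4; 24 h compound exposure with 3 nM 6-alpha-fluorotestosterone present. Reporter mRNA quantified by RT-PCR, FAM labelling and capillary electrophoresis; gain-of-signal fitted versus DMSO.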

[12] = ArunA_Migration_hNC: ArunA Biomedical's Oris Neural Crest (hNC) Cell Migration Assay (AID 2283755)
Method in brief: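 Calcein-AM fluorescence (ex494 nm/em 517 nm) in the stopper-defined detection zone quantifies migration of hNC cells after 72 h chemical exposure; 60,000 cells/well plated on Matrigel with LIF and bFGF, 16 h pre-incubation. DMSO baseline.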

[13] = ArunA_NOG_NucleusCount: ArunA Biomedical's Neurite Outgrowth (NOG) Assay for Nucleus Count (AID 2283756)
Method in brief: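 Viable neuron count, from Hoechst nuclei passing size and intensity gates, imaged at 20x on differentiated H9-derived human neurons. Exposure lasted 48 h from seeding; activity was scored relative to DMSO.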

[14] = ArunA_NOG_NeuriteLength: ArunA Biomedical's Neurite Outgrowth (NOG) Assay for Neurite Length (AID 2283757)
Method in brief: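 Total neurite length per neuron, from traced βIII-tubulin-labelled processes longer than 10 um on viable Hoechst-gated cells, was scored as decrease from DMSO. Cells were hESC (H9)-derived neurons given 48 h chemical exposure immediately after seeding.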

[15] = ArunA_NOG_NeuritesPerNeuron: ArunA Biomedical's Neurite Outgrowth (NOG) Assay for Neurites Per Neuron (AID 2283758)
Method in brief: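 Differentiated human H9-derived neurons exposed to chemicals for 48 h from seeding, then stained with Hoechst and βIII-tubulin/DyLight 488. Automated imaging counted neurites (processes >10 um) per valid neuron; loss of signal versus DMSO scored.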

[16] = ArunA_NOG_BranchPointsPerNeurite: ArunA Biomedical's Neurite Outgrowth (NOG) Assay for Branch Points Per Neurite (AID 2283759)
Method in brief: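 Automated image analysis traced neurites (processes >10 um) from valid cell bodies after Hoechst and βIII-tubulin staining. hNN cells from H9 embryonic stem cells, 48 h exposure. Fitted bidirectionally against DMSO.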

[17] = STM_H9_NormalizedViability: Cytotoxicity Assessment at 120 hours in the Stemina devTOX quickPredict H9 human embryonic stem cell (hESC)-based Assay (AID 2283784)
Method in brief: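 Here, H9 cells received test compound with daily medium renewal. Each plate included methotrexate references (1uM, 5 nM), 0.1% DMSO and media blanks; CellTiter-Fluor RFU was normalized to DMSO.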

[18] = test system: zebrafish Androgen Receptor (AR), gene 100005148; assay: ATG_zfAR_XSP1: Attagene TRANS-FACTORIAL Multi-Species (XSP1) HepG2 Assay for zebrafish Androgen Receptor (AR) (AID 2283771)
Method in brief: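 Gain-of-signal versus DMSO was measured as reporter transcripts quantified by RT-PCR, fluorescent labelling and capillary electrophoresis after 24 h chemical exposure. The cells were HepG2 expressing a chimeric zebrafish AR-GAL4, co-stimulated with 3 nM 6-alpha-fluorotestosterone.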

[19] = target: AR (gene 367) (UniProt P10275); assay: ACEA_AR_antagonist_80hr: ACEA Biosciences xCELLigence Real-Time Cell Analysis on Androgen Receptor Antagonism for Proliferation (AID 2283787);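 further: 22Rv1 human prostate cancer cells with growth followed by electrical impedance; hits lower the impedance growth signal relative to DMSO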
Method in brief: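 Impedance-based real-time growth of 22Rv1 prostate cells, read 80 h after dosing. Eight concentrations, 1:4 series, top 100 uM final (0.5% DMSO), n = 2; signal decrease scored against DMSO.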

Sequence of Luciferin 4-monooxygenase (Photinus pyralis) (P08659 whole entry, looked up): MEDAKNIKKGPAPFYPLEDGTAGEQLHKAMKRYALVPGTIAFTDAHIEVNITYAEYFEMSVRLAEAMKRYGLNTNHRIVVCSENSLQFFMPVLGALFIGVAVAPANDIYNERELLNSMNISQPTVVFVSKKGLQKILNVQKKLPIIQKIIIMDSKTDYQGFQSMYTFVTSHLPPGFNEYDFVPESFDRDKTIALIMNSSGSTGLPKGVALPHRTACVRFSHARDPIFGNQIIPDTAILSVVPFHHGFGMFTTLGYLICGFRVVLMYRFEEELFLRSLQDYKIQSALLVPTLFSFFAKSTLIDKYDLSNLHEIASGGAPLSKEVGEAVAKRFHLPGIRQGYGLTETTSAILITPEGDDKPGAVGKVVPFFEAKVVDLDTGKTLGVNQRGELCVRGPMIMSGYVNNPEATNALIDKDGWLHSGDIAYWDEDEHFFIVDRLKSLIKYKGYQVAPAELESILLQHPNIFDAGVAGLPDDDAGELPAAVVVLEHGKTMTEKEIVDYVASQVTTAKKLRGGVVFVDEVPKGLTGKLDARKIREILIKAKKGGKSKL
Sequence of zebrafish Estrogen Receptor (ESR1), esr1 (gene 259252) (P57717 whole entry, looked up, the tested form may be a part): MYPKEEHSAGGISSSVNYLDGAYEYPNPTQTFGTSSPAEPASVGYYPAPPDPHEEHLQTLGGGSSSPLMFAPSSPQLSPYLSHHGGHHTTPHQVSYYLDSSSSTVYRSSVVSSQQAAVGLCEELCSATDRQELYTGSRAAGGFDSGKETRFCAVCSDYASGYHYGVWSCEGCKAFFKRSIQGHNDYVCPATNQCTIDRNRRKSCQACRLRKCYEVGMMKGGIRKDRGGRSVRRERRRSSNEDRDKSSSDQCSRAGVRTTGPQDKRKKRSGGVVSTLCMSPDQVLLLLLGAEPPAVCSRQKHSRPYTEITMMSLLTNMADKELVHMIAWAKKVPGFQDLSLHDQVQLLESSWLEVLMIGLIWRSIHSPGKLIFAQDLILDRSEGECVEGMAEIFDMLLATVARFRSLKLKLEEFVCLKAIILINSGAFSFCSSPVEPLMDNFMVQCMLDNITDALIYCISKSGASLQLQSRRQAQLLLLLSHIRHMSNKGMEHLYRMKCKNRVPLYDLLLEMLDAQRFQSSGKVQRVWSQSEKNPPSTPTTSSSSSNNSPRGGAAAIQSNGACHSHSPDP
Sequence of Estrogen receptor beta (Homo sapiens) (Q92731 whole entry, looked up, the tested form may be a part): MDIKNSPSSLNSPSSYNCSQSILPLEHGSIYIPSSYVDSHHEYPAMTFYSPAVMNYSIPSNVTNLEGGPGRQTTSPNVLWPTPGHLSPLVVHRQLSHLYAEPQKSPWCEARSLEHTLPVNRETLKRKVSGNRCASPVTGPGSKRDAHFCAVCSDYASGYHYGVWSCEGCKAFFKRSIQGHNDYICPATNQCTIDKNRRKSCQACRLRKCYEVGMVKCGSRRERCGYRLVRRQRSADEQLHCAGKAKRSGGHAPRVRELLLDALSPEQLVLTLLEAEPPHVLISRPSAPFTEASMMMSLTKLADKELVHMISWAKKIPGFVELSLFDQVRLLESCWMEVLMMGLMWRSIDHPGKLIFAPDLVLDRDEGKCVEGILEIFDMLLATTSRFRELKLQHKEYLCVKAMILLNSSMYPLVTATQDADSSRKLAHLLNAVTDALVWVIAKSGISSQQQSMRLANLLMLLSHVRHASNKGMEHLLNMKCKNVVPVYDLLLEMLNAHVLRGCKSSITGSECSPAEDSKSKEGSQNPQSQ
Sequence of chicken Estrogen Receptor (ESR1), ESR1 (gene 396099) (P06212 whole entry, looked up, the tested form may be a part): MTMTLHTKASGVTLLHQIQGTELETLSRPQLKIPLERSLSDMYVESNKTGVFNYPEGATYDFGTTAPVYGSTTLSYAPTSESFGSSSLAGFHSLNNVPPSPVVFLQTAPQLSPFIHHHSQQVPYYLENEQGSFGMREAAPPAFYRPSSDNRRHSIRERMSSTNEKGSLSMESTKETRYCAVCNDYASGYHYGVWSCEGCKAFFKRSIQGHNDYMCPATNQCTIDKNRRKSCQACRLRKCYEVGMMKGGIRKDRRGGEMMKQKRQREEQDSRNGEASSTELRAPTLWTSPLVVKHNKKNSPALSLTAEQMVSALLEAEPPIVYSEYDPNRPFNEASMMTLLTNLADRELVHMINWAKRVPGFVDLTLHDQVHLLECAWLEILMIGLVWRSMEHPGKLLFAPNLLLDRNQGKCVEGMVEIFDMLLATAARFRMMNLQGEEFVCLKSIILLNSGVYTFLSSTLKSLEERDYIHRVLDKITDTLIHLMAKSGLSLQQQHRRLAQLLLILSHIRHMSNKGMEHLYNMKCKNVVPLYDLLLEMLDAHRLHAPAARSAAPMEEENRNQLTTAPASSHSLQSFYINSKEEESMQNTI
Sequence of AR (gene 367) (P10275 whole entry, looked up): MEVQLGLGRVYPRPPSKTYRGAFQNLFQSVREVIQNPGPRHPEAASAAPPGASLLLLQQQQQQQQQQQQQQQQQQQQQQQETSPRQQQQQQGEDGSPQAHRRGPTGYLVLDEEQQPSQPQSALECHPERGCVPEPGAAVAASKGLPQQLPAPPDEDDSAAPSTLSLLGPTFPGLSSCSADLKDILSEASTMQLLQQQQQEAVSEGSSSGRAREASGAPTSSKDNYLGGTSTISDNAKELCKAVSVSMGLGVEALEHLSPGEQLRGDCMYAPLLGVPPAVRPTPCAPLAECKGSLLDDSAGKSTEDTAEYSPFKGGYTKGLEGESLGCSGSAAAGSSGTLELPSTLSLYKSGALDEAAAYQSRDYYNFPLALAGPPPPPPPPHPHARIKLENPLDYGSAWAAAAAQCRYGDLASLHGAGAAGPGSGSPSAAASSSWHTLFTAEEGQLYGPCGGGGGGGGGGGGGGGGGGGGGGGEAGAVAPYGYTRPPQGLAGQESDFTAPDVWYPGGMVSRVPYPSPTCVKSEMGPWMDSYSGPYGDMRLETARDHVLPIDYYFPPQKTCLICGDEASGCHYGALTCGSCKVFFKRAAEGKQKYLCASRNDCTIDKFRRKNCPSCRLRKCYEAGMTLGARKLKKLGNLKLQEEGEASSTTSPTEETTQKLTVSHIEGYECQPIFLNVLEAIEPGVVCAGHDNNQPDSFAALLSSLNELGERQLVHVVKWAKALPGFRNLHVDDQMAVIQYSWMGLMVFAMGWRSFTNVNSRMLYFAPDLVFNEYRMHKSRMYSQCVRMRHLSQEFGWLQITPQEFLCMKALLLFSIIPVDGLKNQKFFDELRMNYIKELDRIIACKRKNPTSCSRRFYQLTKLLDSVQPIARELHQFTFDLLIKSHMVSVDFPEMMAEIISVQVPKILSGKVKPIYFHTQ

In the case of `Oc1ccc(O)cc1`, the outcome [1] was “inactive”, the AC50 [2] was 50 µM (active) and the AC50 [3] was 11.3 µM (active).

In the case of `CC(C)NCC(O)c1ccc(O)c(O)c1` (centres undefined), the outcome [1] was “inactive”.

For `CC(=O)O[C@]1(C(C)=O)CC[C@H]2[C@@H]3C=C(Cl)C4=CC(=O)[C@@H]5C[C@@H]5[C@]4(C)[C@H]3CC[C@@]21C`, the AC50 [4] was 35.6 µM (active), the AC50 [5] was 13.1 µM (active) and the AC50 [6] was 18 µM (active). The AC50 [7] was 87.1 µM (active), the AC50 [2] was 0.0607 µM (active) and the AC50 [8] was 4.61 µM (active). For the same compound, the AC50 [9] was 5.26 µM (active), the AC50 [10] was 3.25 µM (active) and the AC50 [11] was 8.21 µM (active).

In the case of `COC(=O)[C@H]1[C@H]2C[C@@H]3c4[nH]c5cc(OC)ccc5c4CCN3C[C@H]2C[C@@H](OC(=O)c2cc(OC)c(OC)c(OC)c2)[C@@H]1OC`, the AC50 [12] was 50 µM (active), the outcome [13] was “inactive” and the outcome [14] was “inactive”. For the same compound, the outcome [15] was “inactive”, the outcome [16] was “inactive” and the outcome [1] was “inactive”. The AC50 [7] was 42.2 µM (active), the AC50 [2] was 33 µM (active) and the AC50 [3] was 60.5 µM (active). The outcome [17] was “inactive”.

With `CCN(CC)CCOc1ccc(C(=C(Cl)c2ccccc2)c2ccccc2)cc1` the outcome [18] was “inactive”, the outcome [4] was “inactive” and the outcome [5] was “inactive”. For the same compound, the outcome [6] was “inactive”, the AC50 [7] was 13.1 µM (active) and the AC50 [2] was 12.4 µM (active). The AC50 [3] was 6.6 µM (active) and 7.32 µM (active) and 11.2 µM (active) and the AC50 [17] was 8.7 µM (active).

In the case of `O=C1O[C@H]([C@H](O)CO)C(O)=C1O`, the outcome [1] was “inactive” and the outcome [7] was “inactive”.

In the case of `O=C(O)c1[nH]n(-c2ccc(S(=O)(=O)O)cc2)c(=O)c1N=Nc1ccc(S(=O)(=O)O)cc1`, the outcome [7] was “inactive” and the outcome [2] was “inactive”.

With `S=c1[nH]c2ccccc2s1` the outcome [1] was “inactive”, the outcome [2] was “inactive” and the AC50 [3] was 91.9 µM (active).

In the case of `C/C=C/C=C/C(=O)O`, the outcome [1] was “inactive”, the outcome [2] was “inactive” and the outcome [3] was “inactive”.

With `CCOCCOCCO` the outcome [7] was “inactive”.

In the case of `CCCCC(CC)COP(=O)(OCC(CC)CCCC)OCC(CC)CCCC` (centres undefined), the outcome [12] was “inactive”, the outcome [13] was “inactive” and the outcome [14] was “inactive”. The outcome [15] was “inactive”, the outcome [16] was “inactive” and the AC50 [7] was 17.6 µM (active). For the same compound, the AC50 [2] was 16.8 µM (active).

With `CC(C)c1cccc(C(C)C)c1NC(=O)NS(=O)(=O)c1cc(C(C)(C)O)co1` the AC50 [7] was 28.2 µM (active) and the AC50 [2] was 19 µM (active).

In the case of `Cc1occc(=O)c1O`, the outcome [1] was “inactive” and the outcome [2] was “inactive”.

For `Cc1cc(SC2=C(O)C[C@@](CCc3ccc(N)cc3)(C(C)C)OC2=O)c(C(C)(C)C)cc1CO`, the outcome [1] was “inactive”, the AC50 [7] was 50 µM (active) and the AC50 [2] was 61.8 µM (active). The outcome [3] was “inactive” and the AC50 [19] was 68.9 µM (active).

With `C/C=C/c1ccc(OC)cc1` the outcome [1] was “inactive”, the outcome [7] was “inactive” and the outcome [2] was “inactive”. The outcome [3] was “inactive”.

In the case of `C=CCCCCCCCCCCCC`, the outcome [7] was “inactive” and the outcome [2] was “inactive”.
